The whole screen tested about 3,300 compounds, of which about 280 (8.5%) were called active.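 Rule for the calls: active = mean growth inhibition over the two runs of 50% or more; inactive = mean growth inhibition under 50%.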 For the sample, actives were picked, then their nearest neighbours and some compounds at random.

The nature of this assay: A549 NSCLC cell proliferation inhibitors – ATP luminescence, human non-small cell lung line, primary screen (AID 371).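 Note: compound exposure lasted 72 h before the ATP read; 0% = untreated cell signal and 100% = no luminescence left.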 Conditions: at 10 µM, hits give high values.
For `COc1cccc(C(=O)Nc2ccc(-c3nnc(-c4ccco4)o3)cc2)c1`, the growth inhibition was 23.8% (inactive).

Consider `CCc1cccc(C)c1N(C(=O)Cn1c(=O)[nH]c2ccccc21)C(C)COC` (stereo not given), for which the growth inhibition is 17.6% (inactive).

As for `CCCCCCCC(=O)OCC(=O)[C@@]1(O)CC[C@H]2[C@@H]3CCC4=CC(=O)CC[C@]4(C)[C@H]3[C@@H](O)C[C@@]21C`, the growth inhibition is 26.8% (inactive).

For `CC(C)(C)OC(=O)N1CC=C2C(C#N)=C(N)C(C#N)(C#N)[C@H](c3cccnc3)[C@H]2C1`, the growth inhibition was 9.35% (inactive).

For the molecule `COC(=O)C1=C(N)Oc2cc(C)oc(=O)c2C1c1ccncc1` (stereo not given), the growth inhibition was -1.55% (inactive).

On to `COC(=O)NCC12CC3CC(C1)CC(CNC(=O)OC)(C3)C2`, for which the growth inhibition was 2.32% (inactive).

For the molecule `Cc1ccc2c(c1)[C@@H]1CN(C)CC[C@@H]1N2S(=O)(=O)c1ccc(F)cc1`, the growth inhibition is 10.7% (inactive).

For `CN(C)[C@@H]1C(=O)C(C(N)=O)=C(O)[C@@]2(O)C(=O)C3=C(O)c4c(O)ccc(Cl)c4[C@@H](O)[C@H]3C[C@@H]12`, the growth inhibition was 45.2% (inactive).

Consider `O=c1[nH]cnc2c1cnn2Cc1ccccc1`, for which the growth inhibition was -3.92% (inactive).

As to `CO[C@H]1C[C@@H]2CC[C@@H](C)[C@@](O)(O2)C(=O)C(=O)N2CCCC[C@H]2C(=O)O[C@H]([C@H](C)C[C@@H]2CC[C@@H](O)[C@H](OC)C2)CC(=O)[C@H](C)C=C(C)[C@@H](O)[C@@H](OC)C(=O)[C@H](C)C[C@H](C)C=CC=CC=C1C`, the growth inhibition was 65.2% (active).

In the case of `CC[C@H](C)C(=O)O[C@H]1C[C@@H](C)C=C2C=C[C@H](C)[C@H](CC[C@@H]3C[C@@H](O)CC(=O)O3)[C@H]21`, the growth inhibition was 64.9% (active).

Turning to `Cc1ccc(S(=O)(=O)N2CCN(c3nc(C(C)C)c4c(c3C#N)CC(C)(C)OC4)CC2)cc1`, the growth inhibition is 29.3% (inactive).

As for `Cc1ccc(-c2nn3c(-c4cccc(Cl)c4)nnc3s2)cc1`, the growth inhibition is 45% (inactive).

In the case of `CCCCc1nc(NCC2CCCO2)c(C#N)c2c1COC(C)(C)C2` (stereo not given), the growth inhibition is 13.2% (inactive).

Turning to `CC(=O)Oc1ccc(C(c2ccc(OC(C)=O)cc2)c2ccccn2)cc1`, the growth inhibition is 14.2% (inactive).

On to `COC(=O)COc1ccc(Oc2nc(SC)nc(N(C)C)n2)nn1`, for which the growth inhibition was -1.19% (inactive).

On to `COC(=O)c1ccc(C2/C(=C(\O)c3cccc(OC)c3)C(=O)C(=O)N2CCCN(C)C)cc1` (stereo not given), for which the growth inhibition is 1.92% (inactive).

In the case of `CC(=O)/C(C#N)=C1\NC(=O)C(Cc2ccccc2Cl)S1` (stereo not given), the growth inhibition was 61.9% (active).

`CCOC(=O)C1CCN(c2nc3ccccc3nc2C(C#N)C(=O)OCCOC)CC1` (stereo not given): the growth inhibition was 13.4% (inactive).

Turning to `CC(=O)O[C@]1(C(C)=O)CC[C@H]2[C@@H]3C[C@H](C)C4=CC(=O)CC[C@]4(C)[C@H]3CC[C@@]21C`, the growth inhibition is 50% (inactive).

For the molecule `Cc1ccc2[nH]c3c(c2c1)CCCC3C(N)=O` (stereo not given), the growth inhibition is 0.63% (inactive).

As for `CC(O)CNc1nc2c(c(=O)n(C)c(=O)n2C)n1Cc1cccc(C(F)(F)F)c1` (stereo not given), the growth inhibition is 22.2% (inactive).

As for `CCOC(=O)C1CCN(c2ncnc3c2cnn3-c2ccc(OC)cc2)CC1`, the growth inhibition is 4.94% (inactive).

As for `Cc1cccc(N2CC(=O)N(c3cccc(C)c3)CC2=O)c1`, the growth inhibition is 3.38% (inactive).

Regarding `CC12CN3CC(=O)N4CC5(C)CN(CC(C)(C4)C5=O)C(=O)CN(C1)CC(C)(C3)C2=O`, the growth inhibition is 1.18% (inactive).

As for `CCOC(=O)c1c(C(F)(F)C(F)(F)C(F)(F)C(F)(F)F)n[nH]c1C`, the growth inhibition is 91.1% (active).

`Cc1noc(NS(=O)(=O)c2ccc(NC(=O)COc3ccccc3)cc2)c1C`: the growth inhibition is -8.3% (inactive).

Turning to `O=C(O)CCCC(=O)Nc1ccn(-c2ccccc2)n1`, the growth inhibition was -9.55% (inactive).

On to `N=c1c2c(-c3ccccc3)c(-c3ccccc3)n(Cc3ccccc3)c2ncn1CCCn1ccnc1`, for which the growth inhibition was 91.5% (active).

With `C=CCOc1nc2c(c(=O)n(C)c(=O)n2C)n1Cc1c(Cl)cccc1Cl`, the growth inhibition was 25.2% (inactive).

Turning to `COC(=O)C1=C(C)NC(C)=C(C(=O)OC)C1c1ccccc1[N+](=O)[O-]`, the growth inhibition was 47.5% (inactive).

As for `Cc1nc2ccccn2c(=O)c1CCN1CCC(C(=O)c2ccc(F)cc2)CC1`, the growth inhibition was 6.06% (inactive).

Consider `CCC(=O)Oc1ccc(/C(CC)=C(\CC)c2ccc(OC(=O)CC)cc2)cc1`, for which the growth inhibition was 71.7% (active).

Turning to `Cn1c(NCc2ccco2)nc2c1c(=O)n(Cc1ccc(Cl)c(Cl)c1)c(=O)n2C`, the growth inhibition is 70% (active).

In the case of `Cc1cccc2c1NC(C)CC2C` (stereo not given), the growth inhibition was 0.83% (inactive).

As for `CCN1CCc2c(C#N)c(NCc3ccccc3)nc(NCCO)c2C1`, the growth inhibition is 3.07% (inactive).

For the molecule `COCCCNc1nc2c(c(=O)n(C)c(=O)n2C)n1Cc1cccc(OC)c1`, the growth inhibition is 33.1% (inactive).

On to `O=C(NCC(F)(F)F)Nc1nnc(C(F)(F)F)s1`, for which the growth inhibition was 17.9% (inactive).

In the case of `COc1ccccc1-n1c(N)c(C(=O)NCC2CCCO2)c2nc3ccccc3nc21` (stereo not given), the growth inhibition was 52.9% (active).

In the case of `CN(C)CCCN1c2ccccc2Sc2ccc(Cl)cc21`, the growth inhibition is 92.2% (active).

`Cc1c(O)c(CN2CCCC2)cc2c1oc(=O)c1ccccc12`: the growth inhibition is 9.98% (inactive).

Turning to `CC1(C)Cc2nc(NCCCO)c(C#N)cc2CO1`, the growth inhibition is -0.91% (inactive).

`NC(=O)CSc1nnc2n(-c3ccccc3)c(=O)c3c4c(sc3n12)CCCCC4`: the growth inhibition is 46% (inactive).

Regarding `Cn1c(=O)c2c(nc(NCc3ccco3)n2Cc2ccccc2Cl)n(C)c1=O`, the growth inhibition is 2.6% (inactive).

In the case of `c1ccc2c(NCC3CCCO3)nc(-c3ccncc3)nc2c1` (stereo not given), the growth inhibition was 13.1% (inactive).

Turning to `N/C(CCCN1CCCCC1)=N/O`, the growth inhibition is -8.24% (inactive).

Turning to `CC(=O)O[C@]1(C(C)=O)CC[C@H]2[C@@H]3C=C(Cl)C4=CC(=O)CC[C@]4(C)[C@H]3CC[C@@]21C`, the growth inhibition was 52.6% (active).

For `COc1ccc(CCn2c(=N)c(C#N)cc3c(=O)n4ccccc4nc32)cc1`, the growth inhibition is 11.5% (inactive).

As for `CCc1oc2ccccc2c1C(=O)c1cc(Br)c(O)c(Br)c1`, the growth inhibition is 67.4% (active).

`CCOC(=O)C(C(=O)OCC)N(C#N)c1nc(SC)nc(N(C)C)n1`: the growth inhibition is -4.38% (inactive).

The values are drawn from PubChem BioAssay AID371 (SRMLSC, 2006).
